High-throughput results as filed in PubChem.
PLC-beta3 inh – inhibitors of human phospholipase C beta3; Q01970; Purified PLC-beta3, fluorogenic substrate, fluorescence; inhibition, % at 12.2 µM; 370,000 tested, 0.18% active; in the data active means inhibition above about 11%
PLC-gamma1 inh – PLC-gamma1 (human) inhibition, primary screen; P19174; purified PLC-gamma1, fluorogenic substrate, fluorescence; inhibition, % at 12.2 µM; 370,000 tested, 0.84% active; in the data active means inhibition above about 9.5%
UHRF1 MBD2 ctr – human UHRF1 methylated DNA binding inhibitors | Q96T88 | UHRF1 binding to methylated oligo, TR-FRET | inhibition, % at 4.4 µM | 370,000 tested, 0.75% active | AID 687016; in the data active means inhibition above about 21%;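 further: UHRF1 SRA domain binding a hemimethylated CpG hairpin DNA probe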
Target sequence (Q96T88 whole entry, looked up, the tested form may be a part): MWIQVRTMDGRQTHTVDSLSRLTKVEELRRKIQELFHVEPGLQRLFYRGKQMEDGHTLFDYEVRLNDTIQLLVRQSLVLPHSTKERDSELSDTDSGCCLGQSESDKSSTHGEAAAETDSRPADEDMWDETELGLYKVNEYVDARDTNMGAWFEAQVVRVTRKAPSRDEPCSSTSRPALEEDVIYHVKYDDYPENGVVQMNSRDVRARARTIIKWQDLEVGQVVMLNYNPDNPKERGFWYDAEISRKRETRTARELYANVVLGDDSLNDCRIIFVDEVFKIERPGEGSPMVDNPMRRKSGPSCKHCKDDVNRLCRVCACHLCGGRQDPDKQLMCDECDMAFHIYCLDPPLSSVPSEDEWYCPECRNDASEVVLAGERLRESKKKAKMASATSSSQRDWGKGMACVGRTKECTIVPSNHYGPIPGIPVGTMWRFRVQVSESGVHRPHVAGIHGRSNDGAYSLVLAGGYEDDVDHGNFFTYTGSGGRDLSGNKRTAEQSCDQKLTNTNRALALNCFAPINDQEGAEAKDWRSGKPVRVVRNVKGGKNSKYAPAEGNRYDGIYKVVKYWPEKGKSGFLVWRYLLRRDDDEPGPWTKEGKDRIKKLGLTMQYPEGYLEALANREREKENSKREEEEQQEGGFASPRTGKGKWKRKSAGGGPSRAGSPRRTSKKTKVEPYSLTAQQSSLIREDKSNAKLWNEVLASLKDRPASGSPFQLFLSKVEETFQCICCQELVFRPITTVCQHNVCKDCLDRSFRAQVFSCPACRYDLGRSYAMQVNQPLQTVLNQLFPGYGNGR
MBD2 DNA inh – MBD2-methylated oligo binding inhibition | 370,000 tested, 0.31% active | AID 686964 | inhibition, % at 4.4 µM | Q9UBB5 | TR-FRET, MBD2 binding to methylated oligonucleotide; in the data active means inhibition above about 13%
LEDGF integ inh – blocks HIV-1 LEDGF/p75-dependent DNA integration | TR-FRET IN-LEDGF/p75 DNA integration, Eu/Cy5 | 370,000 tested, 0.64% active | inhibition, % at 3.7 µM | AID 743269;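 active means inhibition above the screen-wide mean plus 3 SD, cut at about 13% in these data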;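 further: signal is the Cy5 over europium emission ratio at 671 and 618 nm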
IN multimer up – HIV-1 integrase multimerization activation, counter-screen. shares compounds with LEDGF integ inh. TR-FRET HIV-1 integrase multimerization, biochemical. activation, % at 7.7 µM. 2,000 tested, 17% active. AID 1053131; in the data active means activation above about 8.9%
TR-FRET interf – counter-screen for LEDGF/p75 integration inhibitors: TR-FRET optical interference. inhibition, % at 7.7 µM. TR-FRET optical interference counterscreen, HIV-1 IN multimerization. shares compounds with LEDGF integ inh. 2,000 tested, under 10 active;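 active means inhibition above the mean over all tested compounds plus 3 SD, which no compound reached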
LEDGF integ conf – LEDGF/p75-dependent HIV-1 integration inhibition, confirmation | shares compounds with LEDGF integ inh | TR-FRET LEDGF/p75-dependent HIV-1 integration, biochemical | inhibition, % at 3.7 µM | 2,000 tested, 36% active | AID 1053136; in the data active means inhibition above about 14%
Large screens that a line does not name were inactive (follow-up assays come after a bar, where shown). Rows were chosen to be rich in hits. Some 2.4% of all compounds tested hit in one or more screens of this group.

CC(=O)NC(C)(c1ccccc1)c1nc(-c2cccc(C#N)c2)cs1 (stereo not drawn)	LEDGF integ inh 14.2 | IN multimer up inactive | TR-FRET interf inactive | LEDGF integ conf inactive
O=C(c1cccc(F)c1F)N1CCCC(c2nc(-c3cccs3)no2)C1 (stereo not drawn)	none
COC(=O)[C@]12C[C@H](CC(=O)NCCC(C)C)C(=O)N(Cc3cccc4ccccc34)C1=C[C@H](C(C)C)O[C@@H]2C1CC1	none
Cn1c(N)c(S(=O)(=O)N2CCN(c3ccccc3)CC2)c(=O)n(C)c1=O	LEDGF integ inh 15 | IN multimer up inactive | TR-FRET interf inactive | LEDGF integ conf inactive
O=[N+]([O-])c1ccc(O)c(C=Nc2cccc3ncccc23)c1	LEDGF integ inh 20 | IN multimer up inactive | TR-FRET interf inactive | LEDGF integ conf inactive
COC(=O)[C@H](C(C)C)N1Cc2nnn(CC3CCCCC3)c2-c2cc(F)ccc2S1(=O)=O	none
CC1=CC(=O)C(Sc2ccc(C)cc2)=CC1=O	LEDGF integ inh 17 | IN multimer up inactive | TR-FRET interf inactive | LEDGF integ conf inactive
CN1CCN(C(c2ccc(Br)cc2)c2cc(Cl)c3cccnc3c2O)CC1 (stereo not drawn)	LEDGF integ inh 40 | IN multimer up inactive | TR-FRET interf inactive | LEDGF integ conf inactive
O=C(OCc1cn(Cc2cccc(C(F)(F)F)c2)nn1)N1CCOCC1	none
COCCCN1C(=O)[C@H](CC(=O)NCC2CCCCC2)[C@]2(C(=O)OC)CCCCC=C12	none
COc1ccc(C(=O)Nc2cccc(OC(=O)c3ccc(C)c(C)c3)c2)cc1	none
C[C@H]1[C@@H](NCC2CCCCC2)CC[C@@]23CCCN2C(=O)CCC[C@@H]13	none
CCc1cccc(NC(=O)CCCCCC2NC(=O)NC2C)c1 (stereo not drawn)	LEDGF integ inh 77.1 | IN multimer up inactive | TR-FRET interf inactive | LEDGF integ conf 91.5
COc1ccc(NC(=O)CSc2nc(N)cc(=O)[nH]2)cc1S(=O)(=O)N1CCCCC1	none
CCn1c(SCC(=O)Nc2cccc3ccccc23)nnc1-c1cccs1	none
Cc1cccc(-c2cccc3c4c([nH]c23)[C@@H]2C[C@H](N(C)C(=O)C3CCCCC3)[C@H]([C@H](C)O)CN2CC4)c1	none
c1ccc(Oc2nc(-c3ccccn3)nc3ccccc23)cc1	none
COc1nc(OC)nc(N2CCC(C(=O)NCc3cccc(OC)c3OC)CC2)n1	none
COc1ccc(Cn2c(NC(=O)c3ccccc3)nc(Cc3ccccc3)c2Cc2ccccc2)cc1	LEDGF integ inh 14 | IN multimer up inactive | TR-FRET interf inactive | LEDGF integ conf 14
CC[C@H](C(=O)Nc1ccccc1N1CCCC1)c1ccccc1	none
COc1cc(C(=S)N2CCOCC2)ccc1OS(=O)(=O)c1ccc(Cl)cc1	none
COC1=CC(=O)C(C2CC(=O)c3c(O)cc(O)cc3O2)=CC1=O (stereo not drawn)	LEDGF integ inh 45.7 | IN multimer up 46.3 | TR-FRET interf inactive | LEDGF integ conf 23.8
Cc1cccc(N2C(=O)CS/C2=N\NC(=O)c2ccc(Br)cc2)c1C	LEDGF integ inh 16.2 | IN multimer up inactive | TR-FRET interf inactive | LEDGF integ conf inactive
CC1NC(=O)NC1CCCCCC(=O)Nc1ccc(F)c(Cl)c1 (stereo not drawn)	LEDGF integ inh 74.1 | IN multimer up inactive | TR-FRET interf inactive | LEDGF integ conf 91.6
COC(=O)c1ccccc1NCc1cc(=O)oc2cc(O)c(O)cc12	LEDGF integ inh 20.9 | IN multimer up inactive | TR-FRET interf inactive | LEDGF integ conf 33.7
CCOc1ccccc1OCC(=O)NNC(=O)Cn1cnc2c1c(=O)n(C)c(=O)n2C	LEDGF integ inh 14.5 | IN multimer up inactive | TR-FRET interf inactive | LEDGF integ conf inactive
CCOc1ccccc1NC1=NC2CS(=O)(=O)CC2S1 (stereo not drawn)	none
C=CCN(CC#Cc1ccccc1)Cc1ccc2c(c1)OCO2	none
COc1ccc(NC(=O)N[C@@H](CCSC)C(=O)O)cc1Cl	LEDGF integ inh 81.3 | IN multimer up inactive | TR-FRET interf inactive | LEDGF integ conf inactive
O=C(NCCSc1c[nH]c2ccccc12)c1ccc(Br)o1	none
Cc1onc(-c2ccccc2)c1NC(=O)N(CCC(=O)O)Cc1ccccc1	none
N#Cc1cccc(-n2cc(COC(=O)NCCc3ccccc3)nn2)c1	none
CCC(CO)Nc1cccc2c1S(=O)(=O)N(Cc1cn(Cc3ccc(Cl)cc3)nn1)Cc1ccccc1O2 (stereo not drawn)	none
O=C(O)c1ccc(/C=N/NC(=O)c2ccc(F)cc2)cc1	none
N#CC1C(=O)Nc2cccnc21 (stereo not drawn)	LEDGF integ inh 27.4 | IN multimer up inactive | TR-FRET interf inactive | LEDGF integ conf inactive
COC(=O)[C@]12C[C@H](CC(=O)N3CCSCC3)C(=O)N(Cc3ccco3)C1=C[C@H](C(C)C)O[C@@H]2C1CC1	none
Cc1ccc(NC(=O)CCc2ccccc2)cc1C	LEDGF integ inh 72.4 | IN multimer up inactive | TR-FRET interf inactive | LEDGF integ conf inactive
COc1cc(C(=S)N2CCOCC2)ccc1OS(=O)(=O)c1ccc(C)cc1	LEDGF integ inh 20.1 | IN multimer up inactive | TR-FRET interf inactive | LEDGF integ conf inactive
CC(=O)c1ccc(NCCCN2CCC(C(O)(c3ccccc3)c3ccccc3)CC2)cc1	none
CC(NC(=O)Nc1ccc(O)cc1)(C(F)(F)F)C(F)(F)F	LEDGF integ inh 19.5 | IN multimer up inactive | TR-FRET interf inactive | LEDGF integ conf inactive
O=C(CCc1n[nH]c(=O)[nH]c1=O)N/N=C/c1ccco1	LEDGF integ inh 15.2 | IN multimer up inactive | TR-FRET interf inactive | LEDGF integ conf inactive
C[C@H]1C(C(=O)N(C)C2CCCCC2)=Cc2c(n(-c3ccc(F)cc3)c(=O)n2CCCOc2ccccc2)C=C1c1ccccc1	LEDGF integ inh 44.4 | IN multimer up inactive | TR-FRET interf inactive | LEDGF integ conf 16.9
COc1cc(OC)cc(C(=O)n2cnnc2N)c1	LEDGF integ inh 25.0 | IN multimer up inactive | TR-FRET interf inactive | LEDGF integ conf inactive
COc1cc2cc3c(N)c(C(=O)Nc4sc(C)c(C)c4C#N)sc3nc2cc1OC	LEDGF integ inh 15.0 | IN multimer up 26.6 | TR-FRET interf inactive | LEDGF integ conf 45.7
COc1ccccc1NCc1nc2ccccc2n1C	none
O=C(OC12CCCN(C1)/C(=C/c1ccccc1)C2)c1ccccc1 (stereo not drawn)	none
O=Cc1ccc(OCc2cn(CC(=O)c3ccc(O)cc3)nn2)cc1	none
